# Source: PubChem BioAssay (NCI)
# This is part of a sample that, as a whole, favours compounds with a hit. Of some 83,000 tested, about 20% had one in any assay.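 Growth was measured after 48 h exposure to one concentration of compound in 96-well plates. Values under 10 count as active.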 Activity calls are given as the source filed them.
# Tested on: MDA-MB-468 breast
# Test: NCI-60 one-dose screen, 48 h (100 = growth as untreated, 0 = no growth, -100 = all killed)
# Settings: 10 µM
# Protocol: Growth inhibition of the MDA-MB-468 human Breast tumor cell line is measured as a screen for anti-cancer activity. Cells are grown in 96 well plates and exposed to the test compound for 48 hours. Compounds are tested at a single concentration, which is 10^-5 M for most compounds. The reported endpoint is percent growth (GI% or GIPRCNT), where numbers from 0 - 100% represent growth inhibition, and numbers from -100% - 0 represent cell death. For example, a value of 40 represents 60% growth inhibition. A value of 0 means no net growth occurred over the course of the experiment. A value of -40 indicates 40% of cells at the beginning of the experiment died by the end of the experiment. A value of -100 means all cells are dead at the end of the experiment.
# NCI-60 Human Tumor Cell Lines Screen was performed using the standard one-dose NCI protocol, which is described in more detail at https://dtp.cancer.gov/discovery_development/nci-60/default.htm.
# Compounds with GIPRCNT values below 10 were considered active. Activity score was based on GIPRCNT using the following formula: […]
# Score is 0 for GIPRCNT values of 100 or above, 50 for GIPRCNT values of 0, and 100 for GIPRCNT values of -100.
row,SMILES,growth
1,CC(=O)c1ccc(Nc2nc(SCCC(C)C)nc(-c3ccc(F)cc3)c2C#N)cc1,69% (inactive)
2,O=C(Cn1nc(-c2ccccc2)ccc1=O)NNC(=S)NC1CCCCC1,103% (inactive)
3,O=C1Nc2ccc(F)cc2/C1=C/c1cccc(OCc2ccccc2)c1,-22.3% (active)
4,COc1ccc(-c2c(N)c(=O)n(C)c3ccccc23)cc1,50.1% (inactive)
5,C/C(=C\c1ccc(O)cc1O)c1ccc2ccc(O)cc2[o+]1,64% (inactive)
6,Cc1ccc(-c2ccc(SCC(=O)Nc3ccc(Cl)c(C(F)(F)F)c3)nn2)cc1,-31% (active)
7,COC1CC(Cn2cc(COc3ccc4ccc(=O)oc4c3)nn2)C(OCc2ccccc2)C(OCc2ccccc2)C1OCc1ccccc1 (stereo not given),93.4% (inactive)
8,COc1cnc2c(c1)C(=O)c1c-2n(CCCNC(C)C)c(=O)c2cc(OC)c(OC)cc12,8.82% (active)
9,Cc1ccc2nc(COc3ccc(C(=O)NNC(=S)NCCc4ccccc4)cc3)[nH]c2c1,15.5% (inactive)
10,Cn1cc(-c2cc(N)n3nc(-c4c[nH]c5ccc(Br)cc45)cc3n2)c2cccnc21,-92.1% (active)
11,CN1CCN(c2ccc(C(=O)/C=C/c3ccc(C#N)cc3)cc2)CC1,26.5% (inactive)
12,Cc1ccc(-c2cc(C(=O)N=Nc3c(O)[nH]c4ccccc34)c3ccccc3n2)cc1,26.3% (inactive)
13,CN(C)c1ccc(/C=C/c2nc3ccccc3c(=O)n2CC(=O)Nc2ccc(Cl)cc2)cc1,31.3% (inactive)
14,CC(=O)Nc1ccc(-c2cn(-c3cccc(C(=O)Nc4ccc(F)c(C(F)(F)F)c4)c3)nn2)cn1,42.8% (inactive)
15,COc1cc2oc(-c3cccc(C(=O)Nc4ccc(Cl)cc4)c3)cc(=O)c2c(OCCNC(=O)CNC(=O)OC(C)(C)C)c1OC,67.4% (inactive)
16,COc1ccccc1[C@H]1C(C(=O)c2ccc(Cl)cc2)C2(N[C@@H]1c1ccccc1)C(=O)Nc1ccccc12 (stereo not given in full),-29.6% (active)
17,CC(=O)NS(=O)(=O)c1ccc(NC(=O)CSC2=NC(c3ccccc3)C(C(C)=O)=C(C)N2)cc1 (stereo not given),110% (inactive)
18,C=C1CC[C@H](C(=C)C)[C@H]2C=C(C)C(=O)C3=C(C(=O)[C@@](C)(O)C3)[C@H]12,-69.5% (active)
19,O=C1CCC(N2Cc3cc(NC(=O)COc4ccccc4)ccc3C2=O)C(=O)N1 (stereo not given),-25.1% (active)
20,CC1(c2ccccc2)NC(=O)N(CC(=O)Nc2ccc(C(=O)/C=C/c3ccccc3)cc2)C1=O (stereo not given),-2.64% (active)

row,SMILES,growth
1,N[C@@H](CSSC[C@H](N)C(=O)Nc1ccc(OCC2CCCC2)cc1)C(=O)Nc1ccc(OCC2CCCC2)cc1,-93.4% (active)
2,COc1ccc2[nH]c(=O)c(CSc3nccc(-c4ccc(Cl)cc4)n3)cc2c1,-28.5% (active)
3,c1ccc(C(=C(c2ccc(OCCN3CCCCC3)cc2)c2ccc(OCCN3CCCCC3)cc2)C2CCCC2)cc1,-87.8% (active)
4,COc1ccc(/C(C)=N/N=C2C(=O)N(C)c3ccc(Br)cc32)cc1S(N)(=O)=O,70.2% (inactive)
5,CCCn1c(=O)c2[nH]c(-c3ccc(OCc4nc5ccc(C(F)(F)F)cc5[nH]4)cc3)nc2n(CCC)c1=O,30.8% (inactive)
6,Cc1ccn2c(C(=O)c3ccccc3)cc(-c3cc(-c4ccc(N(C)C)cc4)c(C#N)c(N)n3)c2c1,50.7% (inactive)
7,CN1C(=O)N(C)C2SC(N/N=C/c3ccccc3F)=NC21 (stereo not given),0.576% (active)
8,O=C1NC(=NC2CCCCCC2)N/C1=C\c1ccc2ncoc2c1,-3.48% (active)
9,CC(=O)Nc1ccc(-n2cnc3cc(-c4ccc(NS(C)(=O)=O)cc4)ccc32)cc1,54.6% (inactive)
10,O=c1c2ccccc2nc(COc2ccccc2)n1/N=C/c1ccc(N2CCCC2)cc1,137% (inactive)
11,COC[C@@H](CC(C)C)N=C1NC(=O)/C(=C/c2ccc3ncsc3c2)N1,-17.8% (active)
12,N#Cc1ccc(-c2nn(-c3ccc(C(=O)O)cc3)cc2CNc2cc(Cl)cc(C(F)(F)F)c2)cc1,-13.7% (active)
13,O=C(O)CCCCCCCCCCN1C(=O)/C(=C/c2cnc(-c3ccccc3)s2)SC1=S,90.9% (inactive)
14,O=C(N/N=C/c1ccc(-c2cccc([N+](=O)[O-])c2)o1)c1[nH]c2ccc(Br)cc2c1-c1ccccc1,-3.87% (active)
15,Nc1cccnc1/C=N/NC(=S)NCCNC(=O)c1ccc(-n2nc(-c3ccccc3O)nc2-c2ccccc2O)cc1,-56.1% (active)
16,O=C(Nc1ccccc1)Nc1nc2ccccc2s1,-1.66% (active)
17,Cc1cc(C)nc(/N=C(\N)Nc2ccc(S(=O)(=O)Nc3nc(C)cc(C)n3)cc2)n1,106% (inactive)
18,CCOC(=O)C1=C(N)N(c2ccc(C)cc2)C2=C(C(=O)CC(C)(C)C2)C1c1ccccc1OC (stereo not given),101% (inactive)
19,CC(=O)c1ccc(NC(=O)NCn2c(=O)[nH]c3ccccc3c2=O)cc1,92% (inactive)
20,CC1(C)CC[C@]23CC[C@]4(C)[C@H](CC[C@@H]5[C@@]6(C)CC[C@H](N)C(C)(C)[C@@H]6CC[C@]54C)[C@H]2[C@H]1OC3=O,-95.6% (active)
